Results from PubChem BioAssay (Tox21).
Results filed as inconclusive are left out. Activity calls are given as the source filed them. Unless noted, the call rests on the fitted dose curve; in most records, active means well fitted curve in the direction sought with a large enough effect in the repeat runs; inconclusive means weak or mixed curves; inactive means no such curve, though single readings can be large; an effect the other way counts as inactive or inconclusive.

Key:
[1] = A CellTox Green Cytotoxicity Assay to monitor cytotoxicity in HepG2 cells - 0 hour (AID 1224882); further: nearly all actives have a fitted effect of over 35% in size
Method in brief: (§1)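 HepG2, 600 cells/well premixed w/ CellTox Green; 5 h settle, 37 C/5% CO2; pintool cpd add (DMSO); 37 C, 40 h; fluorescence read at 0, 8, 16, 24, 32, 40 h.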

[2] = A CellTox Green Cytotoxicity Assay to monitor cytotoxicity in HEK293 cells - 8 hour (AID 1224884); further: nearly all actives have a fitted effect of over 35% in size
Method in brief: (§2)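 Read-out: fluorescence of a cell-impermeant cyanine dye staining DNA of dead cells, proportional to cytotoxicity. HEK293, 600 cells/well with reagent, compound (23 nL DMSO) added after 5 h; reads at 0, 8, 16, 24, 32, 40 h.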

[3] = qHTS RealTime-Glo MT Cell Viability Assay in HepG2 cells - 16 hour (AID 1224885); further: nearly all actives have a fitted effect of over 50% in size
Method in brief: (§3)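 Viability was tracked continuously by NanoLuc luminescence from prosubstrate reduced by living HepG2 cells, at successive time points over 40 h of compound exposure. Cells with reagent were preincubated 5 h at 37 °C before compound addition.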

[4] = qHTS RealTime-Glo MT Cell Viability Assay in HEK293 cells - 24 hour (AID 1224886); further: top concentration of the series differs between compounds; nearly all actives have a fitted effect of over 50% in size
Method in brief: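 Viability tracked continuously by luminescence as live cells reduce a prosubstrate for NanoLuc; HEK293 cells preincubated 5 h, compound-treated at 37 C, and read at 0, 8, 16, 24, 32 and 40 h.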

[5] = qHTS RealTime-Glo MT Cell Viability Assay in HEK293 cells - 8 hour (AID 1224887); further: top concentration of the series differs between compounds; nearly all actives have a fitted effect of over 50% in size
Method in brief: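 Luminescence readout at each listed time point; HEK293, 600 cells/well, RealTime-Glo MT reagent added with cells; compounds pinned (23 nL in DMSO) after 5 h at 37 C; continuous culture at 37 C.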

[6] = A CellTox Green Cytotoxicity Assay to monitor cytotoxicity in HEK293 cells - 16 hour (AID 1224888); further: nearly all actives have a fitted effect of over 35% in size
Method in brief: as §2

[7] = qHTS RealTime-Glo MT Cell Viability Assay in HepG2 cells - 0 hour (AID 1224889); further: nearly all actives have a fitted effect of over 50% in size
Method in brief: as §3

[8] = A CellTox Green Cytotoxicity Assay to monitor cytotoxicity in HepG2 cells - 8 hour (AID 1224890); further: nearly all actives have a fitted effect of over 45% in size
Method in brief: as §1

[9] = qHTS assay to identify small molecule antagonists of the estrogen receptor alpha (ER-alpha) signaling pathway using the BG1 cell line in the presence of 0.1 nM 17-beta-estradiol - cell viability counter screen (AID 1259241); further: nearly all actives have a fitted effect of over 40% in size
Method in brief: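 Following 5 days in phenol red-free medium with charcoal-stripped serum, VM7Luc4E2 cells received test compounds alongside 0.1 nM 17beta-estradiol (final) at 37C for 22 hr. Live cells were then quantified via protease-substrate fluorescence.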

[10] = qHTS assay to identify small molecule antagonists of the androgen receptor (AR) signaling pathway using the MDA cell line in the presence of 0.5 nM R1881 - cell viability counter screen (AID 1259242); further: nearly all actives have a fitted effect of over 45% in size
Method in brief: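 Live-cell protease fluorescence, CellTiter-Fluor, 30 min at 37C. Cells: MDA-kb2, 3,000/well, preincubated 5 hr. Compounds plus 0.5 nM R1881 final, 16 hr, 37C, 0% CO2.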

[11] = target: Androgen receptor (Homo sapiens) (UniProt P10275); test: qHTS assay to identify small molecule antagonists of the androgen receptor (AR) signaling pathway using the MDA cell line in the presence of 0.5 nM R1881 (AID 1259243); further: nearly all actives have a fitted effect of over 50% in size; further: potency means the concentration at half of the fitted maximal effect
Chain of Androgen receptor (Homo sapiens) (P10275 whole entry, looked up): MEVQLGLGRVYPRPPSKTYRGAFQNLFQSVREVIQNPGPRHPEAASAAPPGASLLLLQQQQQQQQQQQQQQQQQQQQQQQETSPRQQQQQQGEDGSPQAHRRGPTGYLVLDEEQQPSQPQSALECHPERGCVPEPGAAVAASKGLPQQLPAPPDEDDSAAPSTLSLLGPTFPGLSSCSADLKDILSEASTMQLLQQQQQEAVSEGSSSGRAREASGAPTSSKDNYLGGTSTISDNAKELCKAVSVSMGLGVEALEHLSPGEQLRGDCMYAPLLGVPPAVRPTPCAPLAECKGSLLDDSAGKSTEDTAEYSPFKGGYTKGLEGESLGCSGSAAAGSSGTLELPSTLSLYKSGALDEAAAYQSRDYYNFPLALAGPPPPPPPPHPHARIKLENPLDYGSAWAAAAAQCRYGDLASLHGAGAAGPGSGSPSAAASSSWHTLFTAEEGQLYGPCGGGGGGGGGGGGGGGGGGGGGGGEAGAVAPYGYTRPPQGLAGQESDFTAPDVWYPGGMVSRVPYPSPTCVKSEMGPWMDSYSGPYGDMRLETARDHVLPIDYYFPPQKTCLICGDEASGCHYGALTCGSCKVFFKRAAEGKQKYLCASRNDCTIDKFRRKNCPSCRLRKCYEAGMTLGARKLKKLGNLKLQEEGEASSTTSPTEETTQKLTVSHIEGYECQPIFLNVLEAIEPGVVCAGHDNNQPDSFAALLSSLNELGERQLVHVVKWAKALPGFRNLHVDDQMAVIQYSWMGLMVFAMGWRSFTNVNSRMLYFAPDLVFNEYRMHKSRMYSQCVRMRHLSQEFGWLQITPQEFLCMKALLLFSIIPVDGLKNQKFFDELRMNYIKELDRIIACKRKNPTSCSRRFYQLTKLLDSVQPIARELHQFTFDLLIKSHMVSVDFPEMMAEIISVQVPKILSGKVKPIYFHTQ
Method in brief: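 MDA-kb2, MMTV-luc (AR/GR elements); 3,000 cells/well; cpd + 0.5 nM R1881 final; 16 hr 37C, 0% CO2; ONE-Glo 30 min RT; luminescence.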

[12] = qHTS assay to identify small molecule phospholipidosis (PLD) inducers (AID 1259344; active means well fitted curve in the direction sought with a large enough effect; an effect the other way counts as inactive or inconclusive)
Method in brief: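 Accumulated phospholipid, stained red by LipidTOX during 24 h compound treatment of HepG2 cells at 37 C, is quantified from images as pit number and intensity, normalised per cell using Hoechst-stained nuclei.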

[13] = qHTS assay to identify small molecule HDAC inhibitors (AID 1259364);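 further: wild-type HCT-116 cells with endogenous class I/II HDAC activity; top concentration of the series differs between compounds; nearly all actives have a fitted effect of over 45% in size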
Method in brief: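 HCT-116 (wild type), 1,500 cells/well, overnight; compound 2 hr 37C 5% CO2; HDAC-Glo I/II reagent 30 min RT; luminescence readout.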

[14] = qHTS assay to identify small molecule HDAC inhibitors - cell viability counter screen (AID 1259365)
Method in brief: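 HCT-116 wild-type, overnight attachment; 2hr drug exposure, 37C; CellTiter-Glo luminescent ATP readout after 30min RT.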

[15] = qHTS assay to identify small molecule agonists of the sonic hedgehog signaling (Shh) pathway - cell viability counter screen (AID 1259366); further: nearly all actives have a fitted effect of over 50% in size
Method in brief: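 Compounds in DMSO were pin-transferred onto 3T3 Gli1-Luc cells that had settled 4hr; plates then stood 24hr at 37C and 5% CO2. One hour before the end, CellTiter-Fluor was added and fluorescence recorded.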

[16] = qHTS assay to identify small molecule antagonists of the sonic hedgehog signaling (Shh) pathway - cell viability counter screen (AID 1259367); further: nearly all actives have a fitted effect of over 55% in size
Method in brief: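 CellTiter-Fluor signal in conditioned medium-stimulated 3T3 Gli1-Luc cells, 23 hr compound exposure, 37C.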

[17] = qHTS assay to identify small molecule agonists of the sonic hedgehog signaling (Shh) pathway (AID 1259368; calls by dose curve;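 further: NIH/3T3-derived 3T3Gli1-Luc cells carrying a stable Gli1-driven firefly luciferase reporter; series mostly up to about 92 µM; nearly all actives have a fitted effect of over 15% in size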)
Method in brief: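 Read-out: firefly luciferase luminescence from a Gli1 response element reporter stably integrated in NIH/3T3-derived 3T3Gli1-Luc cells, measured 30 min at room temperature after reagent addition. Compound exposure lasted 24 hr at 37 C, 5% CO2.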

[18] = qHTS assay to identify small molecule antagonists of the sonic hedgehog signaling (Shh) pathway (AID 1259369; calls by dose curve; further: nearly all actives have a fitted effect of over 45% in size)
Method in brief: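 Luminescence readout: firefly Luc under Gli1 response element in 3T3Gli1-Luc cells (NIH/3T3 clone). Antagonist mode, stimulation by conditioned medium; compound exposure 24hr at 37 C, 5% CO2.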

[19] = A CellTox Green Cytotoxicity Assay to monitor cytotoxicity in HepG2 cells - 32 hour (AID 1224883); further: nearly all actives have a fitted effect of over 50% in size
Method in brief: as §1

[20] = target: Estrogen receptor (Homo sapiens) (UniProt P03372); test: qHTS assay to identify small molecule antagonists of the estrogen receptor alpha (ER-alpha) signaling pathway using the BG1 cell line in the presence of 0.1 nM 17-beta-estradiol (AID 1259244); further: nearly all actives have a fitted effect of over 50% in size
Chain of Estrogen receptor (Homo sapiens) (P03372 whole entry, looked up): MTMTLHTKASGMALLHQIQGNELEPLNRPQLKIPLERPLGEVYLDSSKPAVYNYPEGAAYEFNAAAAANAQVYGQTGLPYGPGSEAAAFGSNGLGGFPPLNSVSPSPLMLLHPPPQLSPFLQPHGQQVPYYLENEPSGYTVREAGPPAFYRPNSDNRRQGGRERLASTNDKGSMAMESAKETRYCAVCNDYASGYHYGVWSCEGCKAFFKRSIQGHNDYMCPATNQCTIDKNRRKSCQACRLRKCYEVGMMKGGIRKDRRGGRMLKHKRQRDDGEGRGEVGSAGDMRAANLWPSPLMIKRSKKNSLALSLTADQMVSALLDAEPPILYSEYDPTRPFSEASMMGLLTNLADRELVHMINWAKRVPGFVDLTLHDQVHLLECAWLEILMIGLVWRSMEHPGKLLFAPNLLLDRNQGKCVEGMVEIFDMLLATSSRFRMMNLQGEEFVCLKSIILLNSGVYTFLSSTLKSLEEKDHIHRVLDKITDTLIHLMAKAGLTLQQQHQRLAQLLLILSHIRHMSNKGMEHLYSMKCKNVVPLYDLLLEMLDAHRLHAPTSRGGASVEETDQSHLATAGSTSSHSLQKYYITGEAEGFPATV
Method in brief: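 Luminescence after ONE-Glo (30 min, room temperature) measured ERE-luciferase activity in VM7Luc4E2 cells treated 22 h with compound and 0.1 nM final 17beta-estradiol as stimulator.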

Measured: Potency

C[N+](C)(CCOc1ccccc1)Cc1cccs1
inactive: [1] | [2] | [3] | [4] | [5] | [6] | [7] | [8] | [9] | [10] | [11] | [12] | [13] | [14] | [15] | [16] | [17]

CCCCCCCCCC[N+](C)(C)[O-]
inactive: [1] | [2] | [3] | [4] | [5] | [6] | [7] | [8] | [9] | [10] | [11] | [13] | [14] | [15] | [16] | [17] | [18]

[K+]
inactive: [1] | [19] | [3] | [4] | [5] | [6] | [8] | [9] | [10] | [20] | [13] | [14] | [16] | [17]

C[N+]1(C)[C@@H]2CC(OC(=O)[C@H](CO)c3ccccc3)C[C@H]1[C@@H]1O[C@@H]12 (stereo partly specified)
inactive: [1] | [19] | [2] | [6] | [8] | [9] | [10] | [20] | [12] | [13] | [14] | [15] | [16] | [17] | [18]

NS(=O)(=O)Cc1noc2ccccc12
inactive: [1] | [2] | [3] | [4] | [5] | [6] | [7] | [8] | [9] | [10] | [11] | [12] | [13] | [14] | [15] | [16] | [17] | [18]

CC(C)C(=O)OC(=O)C(C)C
inactive: [1] | [19] | [2] | [4] | [5] | [6] | [7] | [8] | [9] | [10] | [13] | [14] | [15] | [16] | [17]

O=C(c1ccccc1O)c1ccccc1O
inactive: [1] | [19] | [2] | [5] | [6] | [8] | [9] | [10] | [20] | [14] | [15] | [16] | [17]
active: [11] 24.1 µM

C=C(C)C(=O)OCCOCCOCCOCCOC(=O)C(=C)C
inactive: [1] | [19] | [2] | [4] | [5] | [6] | [7] | [8] | [9] | [10] | [13] | [14] | [16] | [17] | [18]

CCO[Si](OCC)(OCC)c1ccccc1
inactive: [1] | [19] | [2] | [4] | [5] | [6] | [7] | [8] | [9] | [10] | [13] | [14] | [15] | [16] | [17] | [18]
